# Laboratory results from PubChem BioAssay (NCATS).
# Results filed as inconclusive are left out. Values without a mark were called inactive. Calls come from the whole dose curve; as a rule, active = well fitted cell-killing curve with a large enough effect; inconclusive = small, poorly fitted or top-dose-only effect, or effect the other way; inactive = flat fitted curve, though single readings scatter. *1 amine or outer side, *2 acyl side, *3 side chain or, on linkers, in order; H or OH if unused. Where a SMILES comes first, the peptide text is derived from it. [ ]: non-standard residue; d: D form. The star is where a group is joined. X13 = O=C(C(CC(O)CO)O[*:1])[*:2]; NMeV = CN[CH](C(=O)O)C(C)C; βNA = c1ccc2cc(N*)ccc2c1; Cbz = O=C(OCc1ccccc1)*; NMeA = CN[CH](C)C(=O)O; βAla = NCCC(=O)O
# Tested on: C33A
# Experiment: Primary qHTS to identify gynecologic anti-cancer compounds using libraries of approved drugs and bioactive compounds (AID 1345084); note: nearly all actives have a fitted effect of over 55% in size
# Conditions: Gynecologic cancer cell panel viability, ATPlite luminescence, 48 h; series mostly up to 57.5 µM; activity change, negative = cytotoxicity: at the top concentration
# How it was run: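 Cytotoxicity screen measuring ATP content by luciferase luminescence. Each compound is applied at five concentrations for 48 h at 37 C with 5% CO2.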
# % is set by controls: 0 for no effect and ±100 for the full control effect.
row,Structure (SMILES),"activity change, negative = cytotoxicity"
1,NC(N)=NCCC[C@H](NC(=O)c1sccc1NS(=O)(=O)c1cccc2nsnc12)C(=O)O,7.12%
2,Nc1ccc(-n2nc(C(F)(F)F)cc2C(F)(F)F)cc1,8.41%
3,C[C@H](O)C(O)(C(=O)OCc1ccccc1NC(=O)CCC(N)C(=O)O)[C@H](C)O (stereo partly specified),5.42% [at 25.3 µM]
4,CC[C@H](NC(=O)c1c(O)c(-c2ccccc2)nc2ccccc12)c1ccccc1,3.35%
5,CC/C=C/C(O)C(O)C1=C(C)C(=O)C2(O1)C(=O)NC(OC)(C(=O)c1ccccc1)C2O (stereo unspecified),-5.64% [at 25.3 µM]
6,Fc1cccc(CN(C2=NCCN2)c2c(Cl)cccc2Cl)c1,-2.7%
7,O=C(O)CCc1cccc(O)c1O[C@@H]1O[C@H](CO)[C@@H](O)[C@H](O)[C@H]1O,1.32% [at 38.5 µM]
8,CCC(C)/C=C(C)/C=C/C1=CC2=CC(=O)C(C)(O)C(OC(C)=O)C2CO1 (stereo unspecified),-2.9% [at 38.5 µM]
9,CC1CC(O)/C=C/C(O)/C=C\C(=O)O1 (stereo unspecified),5.4%
10,CC(C)CC(NC(=O)OCc1ccccc1)C(=O)NC(CC(C)C)C(=O)NC(CCC(=O)O)C(=O)Nc1ccc2ccccc2c1 (stereo not drawn) (Cbz-Leu-Leu-Glu-βNA; configuration not given here),11.2%
11,COCc1c(O)c(C(=O)O)c(C)c2c1OC(=O)c1c(C)cc(O)c(CO)c1O2,18.2% [at 38.5 µM]
12,C=C(C(=O)O)C1CC(O)C2(C)CCCC(C)(O)C2C1 (stereo unspecified),10.1%
13,C=C[C@H]1[C@H](O[C@@H]2O[C@H](CO)[C@@H](O)[C@H](OC(=O)/C=C/c3ccc(O)c(OC)c3)[C@H]2O)OC=C2C(=O)OCC[C@]21O,-12% [at 25.3 µM]
14,COC(=O)C1(O)C(OC(C)=O)CCC2C3(CC(c4ccoc4)OC3=O)C(C)=CCC21C(=O)OC (stereo unspecified),8.01% [at 25.3 µM]
15,O=C(Nc1cc(-c2ccccc2)nn1-c1ccccc1F)c1ccc([N+](=O)[O-])cc1,11.9%
16,Cc1sc(C)c(C(=O)NC2(c3ccc(C(=O)O)cc3)CC2)c1Cc1ccc(C(F)(F)F)cc1,6.45%

row,Structure (SMILES),"activity change, negative = cytotoxicity"
1,COc1cc([C@@H](O[C@@H]2O[C@H](CO)[C@@H](O)[C@H](O)[C@H]2O)[C@@H]2CO[C@H](c3ccc(O)c(OC)c3)[C@H]2CO)ccc1O,0.238% [at 25.3 µM]
2,CC(C)NC(=O)c1ccc(C#Cc2ccncc2)cn1,7.21%
3,O=C(O)CC/C=C\C[C@H]1CO[C@@H](c2ccccc2Cl)O[C@H]1c1ccccc1O,12.9%
4,CC(C)=CCc1cc(O[C@@H]2O[C@H](CO[C@@H]3OC[C@](O)(CO)[C@H]3O)[C@@H](O)[C@H](O)[C@H]2O)ccc1O,1.41% [at 25.3 µM]
5,CC1(C)[C@@H]2CC=C(CO[C@@H]3O[C@H](CO[C@@H]4OC[C@H](O)[C@H](O)[C@H]4O)[C@@H](O)[C@H](O)[C@H]3O)[C@H]1C2,6.05% [at 25.3 µM]
6,COc1ccc(C2C(C(=O)O)C(C(=O)O)C2c2ccc(OC)cc2O[C@@H]2O[C@H](CO)[C@@H](O)[C@H](O)[C@H]2O)c(O[C@@H]2O[C@H](CO)[C@@H](O)[C@H](O)[C@H]2O)c1 (stereo partly specified),2.99% [at 25.3 µM]
7,C=C(C)C1CCC2(C(=O)OC3OC(COC4OC(CO)C(O)C(O)C4O)C(OC4OC(C)C(O)C(O)C4O)C(O)C3O)CCC3(C(=O)O)C(CCC4C5(C)CCC(=O)C(C)(C)C5CCC43C)C12 (stereo unspecified),2.12% [at 11.6 µM]
8,CC1=C(CC/C(C)=C/C(=O)O)[C@@]2(C)CCCC(C)(C)C2CC1=O (stereo partly specified),5.49% [at 38.5 µM]
9,C[C@]12CCC[C@](C)(C(=O)O)C1[C@@H](O)[C@@H](O)C13CC(CCC12)C(CO)(O[C@@H]1O[C@H](CO)[C@@H](O)[C@H](O)[C@H]1O)C3 (stereo partly specified),0.66% [at 25.3 µM]
10,COc1cc(O)cc(C)c1C(=O)O[C@H]1[C@@H](O)[C@@H](n2ccc(=O)[nH]c2=O)O[C@@H]1CO,3.02% [at 25.3 µM]
11,C=C1C(=O)O[C@@H]2C[C@]3(C)[C@@H](CCC(C)=O)[C@@H]3C[C@H]12,3%
12,C=C1CC[C@@]2(OC1)O[C@H]1CC3[C@@H]4CC=C5C[C@@H](O)C[C@@H](O[C@@H]6OC[C@H](O)[C@H](O)[C@H]6O[C@@H]6O[C@@H](C)[C@H](O)[C@@H](O)[C@H]6O)[C@]5(C)C4CC[C@]3(C)[C@H]1[C@@H]2C (stereo partly specified),0.0937% [at 25.3 µM]
13,C/C=C(\C)C(=O)OCC1OC(OCC2OC(OC3(CO)OC(CO)C(O)C3O)C(O)C(O)C2O)C(O)C(O)C1O (stereo unspecified),1.75% [at 25.3 µM]
14,COC(=O)C1=CO[C@@H](O[C@@H]2O[C@H](CO)[C@@H](O)[C@H](O)[C@H]2O)/C(=C\CO)[C@@H]1CC(=O)OCCc1ccc(O)cc1,8.74% [at 25.3 µM]
15,CCC(C)C1NC(=O)C2CCCN2C(=O)C(CC(O)CO)OC(=O)CCNC(=O)C(C)N(C)C(=O)C(C(C)C)N(C)C1=O (stereo unspecified) (cyclo([X13]PI[NMeV][NMeA][βAla]); configuration not given here),-1.87% [at 25.3 µM]
